# Reference: paper PMC8384837, “Expanding the binding specificity for RNA recognition by a PUF domain”
# Key:
# Test in all cases: yeast three-hybrid, YBZ-1, SC-Leu-His + 0.5 mM 3-AT, 4 days
# Details in all cases: tags: N-Gal4 AD-HA kept; label: inside an RPR1-promoter hybrid RNA with tandem MS2 sites; ssRNA
# [1] = target: PUM1 PUF domain R5-QGR (Homo sapiens, UniProt Q14671 828-1176, C1007Q;R1008G;Q1011R)
# Method in brief: (§1)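 The interaction score is the log change in how often each variant appears, from input to selection. Frequencies came from PCR-amplified, Illumina-sequenced repeat regions of Pumilio-1 PUF domain libraries grown in strain YBZ-1 (LexA–MS2 coat fusion, HIS3 reporter) alongside matching RNA elements. Input plates were SC-Leu and selection plates were SC-Leu-His + 0.5 mM 3-AT, each for four days, and the log2 calculation used a pseudocount of 1 where a variant was absent.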
# [2] = target: PUM1 PUF domain R5-ATR (Homo sapiens, UniProt Q14671 828-1176, C1007A;R1008T;Q1011R)
# Method in brief: as §1
# [3] = target: PUM1 PUF domain R5-DMR (Homo sapiens, UniProt Q14671 828-1176, C1007D;R1008M;Q1011R)
# Method in brief: as §1
# [4] = target: PUM1 PUF domain R5-KYR (Homo sapiens, UniProt Q14671 828-1176, C1007K;R1008Y;Q1011R)
# Method in brief: as §1
# [5] = target: PUM1 PUF domain R5-RAG (Homo sapiens, UniProt Q14671 828-1176, C1007R;R1008A;Q1011G)
# Method in brief: as §1
# [6] = target: PUM1 PUF domain R5-RRK (Homo sapiens, UniProt Q14671 828-1176, C1007R;Q1011K)
# Method in brief: as §1
# [7] = target: PUM1 PUF domain R5-KAG (Homo sapiens, UniProt Q14671 828-1176, C1007K;R1008A;Q1011G)
# Method in brief: as §1
# [8] = target: PUM1 PUF domain R3-RVR (Homo sapiens, UniProt Q14671 828-1176, C935R;R936V;Q939R)
# Method in brief: as §1
# [9] = target: PUM1 PUF domain R3-YFE (Homo sapiens, UniProt Q14671 828-1176, C935Y;R936F;Q939E)
# Method in brief: as §1
# [10] = target: PUM1 PUF domain R3-IFG (Homo sapiens, UniProt Q14671 828-1176, C935I;R936F;Q939G)
# Method in brief: as §1
# [11] = target: PUM1 PUF domain R7-LPT (Homo sapiens, UniProt Q14671 828-1176, S1079L;N1080P;E1083T)
# Method in brief: as §1
# [12] = target: PUM1 PUF domain R3-PFL (Homo sapiens, UniProt Q14671 828-1176, C935P;R936F;Q939L)
# Method in brief: as §1
# [13] = target: PUM1 PUF domain R2-EWE (Homo sapiens, UniProt Q14671 828-1176, N899E;Y900W;Q903E)
# Method in brief: as §1
# [14] = target: PUM1 PUF domain R4-MPV (Homo sapiens, UniProt Q14671 828-1176, N971M;H972P;Q975V)
# Method in brief: as §1
# [15] = target: PUM1 PUF domain R8-SYR (Homo sapiens, UniProt Q14671 828-1176, N1122S;Q1126R)
# Method in brief: as §1
# [16] = target: PUM1 PUF domain R3-GWD (Homo sapiens, UniProt Q14671 828-1176, C935G;R936W;Q939D)
# Method in brief: as §1
# [17] = target: T1, PUM1 PUF domain R6-GWC (Homo sapiens, UniProt Q14671 828-1176, N1043G;Y1044W;Q1047C)
# T1 sequence: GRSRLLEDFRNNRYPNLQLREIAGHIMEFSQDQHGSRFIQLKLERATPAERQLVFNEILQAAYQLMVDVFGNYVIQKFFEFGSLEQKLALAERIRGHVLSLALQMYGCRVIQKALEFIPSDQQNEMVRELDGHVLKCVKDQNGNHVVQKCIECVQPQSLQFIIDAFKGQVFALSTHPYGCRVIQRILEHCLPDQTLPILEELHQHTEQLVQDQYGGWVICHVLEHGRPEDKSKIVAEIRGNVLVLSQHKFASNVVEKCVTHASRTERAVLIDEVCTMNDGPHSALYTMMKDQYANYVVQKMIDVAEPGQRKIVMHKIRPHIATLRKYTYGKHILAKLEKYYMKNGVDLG
# Method in brief: as §1
# [18] = target: PUM1 PUF domain R3-TAQ (Homo sapiens, UniProt Q14671 828-1176, C935T;R936A)
# Method in brief: as §1
# [19] = target: PUM1 PUF domain R3-DYE (Homo sapiens, UniProt Q14671 828-1176, C935D;R936Y;Q939E)
# Method in brief: as §1
# [20] = target: PUM1 PUF domain R1-RTW (Homo sapiens, UniProt Q14671 828-1176, S863R;R864T;Q867W)
# Method in brief: as §1
sequence,measurement,setting,value
GGCUAGAACUAGUGGAUCCCCCGGCGCCCGGCGGCUCGAGCCCGGGUAAGUGUCAAUAGUCUGCAUGCCGCCGGGCGCCAUGCCUGCAGGUCGACUCUAGAAAACAUG,binding signal,[1],3.22 log2 enrichment (interaction score)
same,binding signal,[2],3.13 log2 enrichment (interaction score)
same,binding signal,[3],3.01 log2 enrichment (interaction score)
same,binding signal,[4],2.48 log2 enrichment (interaction score)
same,binding signal,[5],3.6 log2 enrichment (interaction score)
same,binding signal,[6],4.43 log2 enrichment (interaction score)
same,binding signal,[7],2.58 log2 enrichment (interaction score)
GGCUAGAACUAGUGGAUCCCCCGGCGCCCGGCGGCUCGAGCCCGGGUAAGUGUAAGUAGUCUGCAUGCCGCCGGGCGCCAUGCCUGCAGGUCGACUCUAGAAAACAUG,binding signal,[8],1.73 log2 enrichment (interaction score)
same,binding signal,[9],5.72 log2 enrichment (interaction score)
same,binding signal,[10],5.86 log2 enrichment (interaction score)
GGCUAGAACUAGUGGAUCCCCCGGCGCCCGGCGGCUCGAGCCCGGGUAAGUGUGAAUAGUCUGCAUGCCGCCGGGCGCCAUGCCUGCAGGUCGACUCUAGAAAACAUG,binding signal,[5],0.18 log2 enrichment (interaction score)
same,binding signal,[6],1.4 log2 enrichment (interaction score)
GGCUAGAACUAGUGGAUCCCCCGGCGCCCGGCGGCUCGAGCCCGGGUAAGUUUAAAUAGUCUGCAUGCCGCCGGGCGCCAUGCCUGCAGGUCGACUCUAGAAAACAUG,binding signal,[11],3.22 log2 enrichment (interaction score)
GGCUAGAACUAGUGGAUCCCCCGGCGCCCGGCGGCUCGAGCCCGGGUAAGUGUAAUUAGUCUGCAUGCCGCCGGGCGCCAUGCCUGCAGGUCGACUCUAGAAAACAUG,binding signal,[8],4.85 log2 enrichment (interaction score)
same,binding signal,[10],3.79 log2 enrichment (interaction score)
same,binding signal,[12],4.55 log2 enrichment (interaction score)
GGCUAGAACUAGUGGAUCCCCCGGCGCCCGGCGGCUCGAGCCCGGGUAAGUGUAAAGAGUCUGCAUGCCGCCGGGCGCCAUGCCUGCAGGUCGACUCUAGAAAACAUG,binding signal,[13],3.45 log2 enrichment (interaction score)
GGCUAGAACUAGUGGAUCCCCCGGCGCCCGGCGGCUCGAGCCCGGGUAAGUGUAUAUAGUCUGCAUGCCGCCGGGCGCCAUGCCUGCAGGUCGACUCUAGAAAACAUG,binding signal,[14],3.02 log2 enrichment (interaction score)
GGCUAGAACUAGUGGAUCCCCCGGCGCCCGGCGGCUCGAGCCCGGGUAAGCGUAAAUAGUCUGCAUGCCGCCGGGCGCCAUGCCUGCAGGUCGACUCUAGAAAACAUG,binding signal,[15],4.37 log2 enrichment (interaction score)
GGCUAGAACUAGUGGAUCCCCCGGCGCCCGGCGGCUCGAGCCCGGGUAAGUGUAAAUAGUCUGCAUGCCGCCGGGCGCCAUGCCUGCAGGUCGACUCUAGAAAACAUG,binding signal,[15],4.42 log2 enrichment (interaction score)
same,binding signal,[16],5.07 log2 enrichment (interaction score)
same,binding signal,[17],2.76 log2 enrichment (interaction score)
same,binding signal,[18],4.25 log2 enrichment (interaction score)
same,binding signal,[19],3.76 log2 enrichment (interaction score)
same,binding signal,[5],0.1 log2 enrichment (interaction score)
same,binding signal,[6],1.82 log2 enrichment (interaction score)
same,binding signal,[10],3.21 log2 enrichment (interaction score)
same,binding signal,[14],2.14 log2 enrichment (interaction score)
same,binding signal,[12],3.64 log2 enrichment (interaction score)
GGCUAGAACUAGUGGAUCCCCCGGCGCCCGGCGGCUCGAGCCCGGGUAAGUGUAAAUUGUCUGCAUGCCGCCGGGCGCCAUGCCUGCAGGUCGACUCUAGAAAACAUG,binding signal,[20],3 log2 enrichment (interaction score)
GGCUAGAACUAGUGGAUCCCCCGGCGCCCGGCGGCUCGAGCCCGGGUAAGUGUUAAUAGUCUGCAUGCCGCCGGGCGCCAUGCCUGCAGGUCGACUCUAGAAAACAUG,binding signal,[5],3.37 log2 enrichment (interaction score)
same,binding signal,[6],4.7 log2 enrichment (interaction score)
